This is part of a sample that, as a whole, favours compounds with a hit. Of some 83,000 tested, about 20% had one in any assay.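 How to read the values: 0–100, growth inhibition (40 = 60% inhibited); 0, no net growth; -100 to 0, cell death (-40 = 40% of starting cells died; -100 = all dead).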 Values without a mark were called inactive. Active and inactive are the calls of the source. How the source made its calls: active means growth percent below 10; inactive means the rest.
The compounds below were run on HCC-2998 colon (assay: NCI-60 one-dose screen, 48 h (100 = growth as untreated, 0 = no growth, -100 = all killed)). Conditions: 10 µM unless noted.

Structure (SMILES)	growth
COc1cc(-c2nccc3[nH]c(-c4ccc5cc[nH]c5c4)nc23)cc(OC)c1OC	-19.2% (active)
COc1ccc(/C=C/C(=O)c2cccc(OCCCCOc3cccc(C(=O)/C=C/c4ccc(OC)c(OC)c4)c3)c2)cc1OC	116%
CC(C)COc1nc2c(c(=O)n(C)c(=O)n2C)n1C	102%
NC(=O)c1c(NC(=O)c2ccc3ccccc3c2)sc2c1CCC(=O)C2	107%
C=C1C(=O)O[C@H]2[C@H]1CC/C(COC(=O)NCc1ccc(Cn3c(=O)sn(CCCCC)c3=O)cc1)=C\CC[C@@]1(C)O[C@@H]21	94.6%
COc1cc(OC)c(/C=C/C(=O)c2c(OC)cccc2OC)c(OC)c1	0.761% (active)
COC1=CC(c2ccc[nH]2)=N/C1=C\c1[nH]c(C)c(C)c1CCC(=O)OCc1ccccc1	6.09% (active)
CCCCCCCCCCC(CN(CC)CC)C(O)c1ccccc1 (stereo not drawn)	-19.4% (active)
CCOC(=O)C1=C(c2ccccc2)N=C2SC=C(c3ccc(Cl)cc3)N2C1c1ccc(Br)cc1 (stereo not drawn)	90.5%
O=C(COc1ccc(-c2nc3cc(Cl)c(Cl)cc3[nH]2)cc1)N=Nc1c(O)[nH]c2ccc(Cl)cc12	95.1%
Cn1ccc(=O)c(C(=O)Nc2nsc3ccc([N+](=O)[O-])cc23)c1	87%
COC(=O)[C@]1(C)CCC[C@]2(C)[C@H]3C[C@H]4C(C(C)C)=C[C@]3(CC[C@H]21)[C@@H]1C(=O)CC[C@H](OCCC#N)[C@@H]14	96.4%
O=c1c2ccccc2n2cnc3ccc(Cl)c1c32	103%

— PubChem BioAssay (NCI)
